This is part of a sample that, as a whole, favours compounds with a hit. Of some 83,000 tested, about 20% had one in any assay.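 Assay: single dose, 48 h. Readout: percent growth (0 = no net growth; negative = cell death). Active: <10.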 The source made the active and inactive calls.
Test system: NCI-H522 lung
Test: NCI-60 one-dose screen, 48 h (100 = growth as untreated, 0 = no growth, -100 = all killed)
Details: 10 µM unless noted
Experimental: Growth inhibition of the NCI-H522 human Non-Small Cell Lung tumor cell line is measured as a screen for anti-cancer activity. Cells are grown in 96 well plates and exposed to the test compound for 48 hours. Compounds are tested at a single concentration, which is 10^-5 M for most compounds. The reported endpoint is percent growth (GI% or GIPRCNT), where numbers from 0 - 100% represent growth inhibition, and numbers from -100% - 0 represent cell death. For example, a value of 40 represents 60% growth inhibition. A value of 0 means no net growth occurred over the course of the experiment. A value of -40 indicates 40% of cells at the beginning of the experiment died by the end of the experiment. A value of -100 means all cells are dead at the end of the experiment.
NCI-60 Human Tumor Cell Lines Screen was performed using the standard one-dose NCI protocol, which is described in more detail at https://dtp.cancer.gov/discovery_development/nci-60/default.htm.
Compounds with GIPRCNT values below 10 were considered active. Activity score was based on GIPRCNT using the following formula: […]
Score is 0 for GIPRCNT values of 100 or above, 50 for GIPRCNT values of 0, and 100 for GIPRCNT values of -100.

Row | Structure (SMILES) | growth
1 | COc1ccc2c(c1)oc1c3[nH]c4ccccc4c3c3c(c21)C(=O)N(O)C3=O | 43% (inactive)
2 | COc1cc(/C=C2\SC(=O)NC2=O)ccc1OCC(=O)Nc1ccc(C(=O)/C=C/c2cc3ccccc3nc2Cl)cc1 | 72.5% (inactive)
3 | C=C1C(=O)O[C@@H]2C[C@@H](C)/C=C\C(=O)[C@](C)(OC(C)=O)C[C@H](OC(=O)/C(C)=C\C)[C@@H]12 | -82.4% (active)
4 | Cc1cn(-c2cc(NC(=O)c3cncc(C#Cc4cnc5ccc(O[C@H]6CCOC6)nn45)c3)cc(C(F)(F)F)c2)cn1 | 93.2% (inactive)
5 | Cc1cnc2nc(NN)[nH]n12 | 93.1% (inactive)
6 | COc1ccc(Oc2ccc(C3CC(c4cc(OC)c(OC)c(OC)c4)=NN3C(C)=O)cc2)cc1 (stereo not given) | 20% (inactive)
7 | COc1ccc(/C(C)=C(\c2ccc(Cl)cc2)c2ccc(OCCN)cc2)cc1 | 102% (inactive)
8 | COc1ccc2c(C3=C(c4c[nH]c5ccccc45)C(=O)N(O)C3=O)coc2c1 | 68.4% (inactive)
9 | Cc1ccc(-c2cc3nc(C(Cl)Cl)nc(-c4ccccc4)n3n2)cc1 | 98.1% (inactive)
10 | Cc1ccc(-c2csc(N/N=C/c3nc4ccccc4n3C3CC3)n2)cc1 | -72.4% (active)
11 | COc1ccccc1N1CCN(C2=NN=C(c3cccc(Cl)c3)c3ccccc3C2)CC1 | -27.1% (active)
12 | Cc1ccc(NC(=O)N[C@@H](Cc2cc(F)cc(F)c2)C(=O)NC2C(=O)N3CCC[C@H]3C(=O)N3CCCC[C@H]3C(=O)N[C@@H](C)C(=O)N3C[C@H](C)C[C@H]3C(=O)O[C@H]2C)c(F)c1 (stereo not given in full) | 19.7% (inactive)
13 | O=C1c2c(c3c4ccc(Br)cc4oc3c3[nH]c4ccccc4c23)C(=O)N1CCO | 43.8% (inactive)
14 | O=C(CCCCCCN1CC(=O)N2[C@@H](c3cccc(Br)c3)c3[nH]c4ccccc4c3C[C@H]2C1=O)NO | 8.55% (active)
15 | Cc1ccc(NC(=O)c2cc(/C=C/C(=O)NO)cc(C(F)(F)F)c2)cc1Nc1nccc(-c2cccnc2)n1 | -73.1% (active)
16 | CCCCCCNC(=O)Oc1ccc(/C(=C(/C)c2ccc(Cl)cc2)c2ccc(OCCN3CCCC3)cc2)cc1 | 65.3% (inactive)
17 | Oc1ccc(CSc2nnc(-c3cnccn3)n2-c2ccccc2)c2cccnc12 | 2.33% (active)
18 | CC(C)=CCc1c2c(c(O)c3c1O[C@]14C(=C[C@@H]5C[C@H]1C(C)(C)O[C@@]4(C/C=C(/C)C(=O)O)C5=O)C3=O)CC(O)C(C)(C)O2 (stereo not given in full) | -53.9% (active)
19 | O=C1c2c(c3c4cccnc4[nH]c3c3ccc4ccccc4c23)C(=O)N1CCN1CCOCC1 | 60.5% (inactive)
20 | COc1ccc(OC)c(NC2=C(Cl)C(=O)C(C)=C(C)C2=O)c1 | 87.2% (inactive)

Row | Structure (SMILES) | growth
21 | CC(=O)Nc1nc2c(s1)C1=CC[C@H]3[C@@H]4CC[C@H](C(C)=O)[C@@]4(C)CC[C@@H]3[C@@]1(C)CC2 | 90.8% (inactive)
22 | C=CCn1c(SCC(=O)Nc2cccc(C(=O)/C=C/c3ccccc3Cl)c2)nc2ccccc2c1=O | 84.8% (inactive)
23 | O=C(NCCNc1cc(-c2cn(-c3ccccc3)nc2-c2cccc(O)c2)ccn1)Nc1ccc(Cl)c(C(F)(F)F)c1 | 72.5% (inactive)
24 | O=c1[nH]c(CCl)nc2c1cnn2-c1ccccc1 | 103% (inactive)
25 | CC(=O)Nc1cccc(-n2cnc3cc(-c4ccc(O)cc4)ccc32)c1 | -29.8% (active)
26 | C/C(=C(/C)C1CC1CCN(C(=O)c1ccc([N+](=O)[O-])cc1)S(=O)(=O)c1ccc(C)cc1)C1CCCCC1 (stereo not given) | 83.8% (inactive)
27 | COc1ccc(/C=C/C(=O)c2nnn(-c3ccc(Br)cc3)c2C)cc1OC | 67.7% (inactive)
28 | COc1ccc(NS(=O)(=O)c2ccc(-c3cnc(C4CC4)o3)cc2)cc1Cl | 33.2% (inactive)
29 | COc1cc2c3c(n(CCCN4CCC[C@H]4C(N)=O)c(=O)c2cc1OC)-c1cc2c(cc1C3=O)OCO2 | 22% (inactive)
30 | O=C(NCCCCCCNC(=O)c1c2c(nc3ccccc13)-c1cccnc1SC2)c1c2c(nc3ccccc13)-c1cccnc1SC2 | 95.7% (inactive)
31 | CC(C)(C)OC(=O)N1CCN(S(=O)(=O)/N=C2\NC(=O)NC2=C(Cl)Cl)CC1 | -52.4% (active)
32 | C=C1C(=O)O[C@@H]2C[C@@H](C)CCC(=O)[C@](C)(OC(C)=O)C[C@H](OC(=O)/C(C)=C\C)[C@@H]12 | 11.8% (inactive)
33 | COc1ccc(C(=O)n2cc(C=O)c3ccccc32)cc1 | 98.6% (inactive)
34 | O=C1c2c(O)cc(O)cc2O[C@@H](c2ccc(O)cc2)[C@@H]1c1c(O)cc(O)c2c(=O)cc(-c3ccc(O)c(O)c3)oc12 | 97.4% (inactive)
35 | O=c1c2ccccc2nc(COc2ccccc2)n1/N=C/C=C/c1ccccc1 | 81.4% (inactive)
36 | COc1cc(CNC(=O)/C=C/c2ccccc2)ccc1OCC(=O)NO | 89.9% (inactive)
37 | C=C1C(=O)O[C@@H]2C[C@@H](C)[C@H](OC)CC(=O)[C@](C)(OC(C)=O)C[C@H](OC(=O)/C(C)=C\C)[C@@H]12 | -67.8% (active)
38 | Cc1ccc(-n2cc(/C=C/C(=O)c3ccc(S(C)(=O)=O)cc3)c(-c3ccc(S(C)(=O)=O)cc3)n2)cc1 | 74.2% (inactive)
39 | COc1ccc(-c2no[n+]([O-])c2Nc2ccccc2Br)cc1 | 81.4% (inactive)
40 | O=C1[C@H]2Cc3c([nH]c4ccccc34)[C@H](c3ccc(Cl)cc3)N2C(=O)CN1C1CCN(Cc2c(Cl)cccc2Cl)CC1 | 75.3% (inactive)

From PubChem BioAssay (NCI)
